The source made the active and inactive calls. The calls were made as follows: active = hit-call score of the fitted dose curve at least 0.9, where 1 is the maximum; inactive = score below 0.9.
Assay: ATG_PBREM_CIS: Attagene CIS-FACTORIAL HepG2 Assay for human Phenobarbital-responsive Enhancer Module (PBREM) (AID 2282955)
Details: HepG2 PBREM cis-reporter, Attagene multiplexed transcription; actives raise or lower the signal
Method in brief: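 HepG2, transient MRTU transfection, 24 h dosing; RNA → oligo(dT) RT → PCR → 6-FAM extension → HpaI → CE. Bidirectional fit vs DMSO.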

outcome, inactive:
Cn1c(=O)cc(Oc2ccc(F)cc2F)c2cnc(NCC(C)(C)O)nc21, CC(C)CC(C)(O)C#CC(C)(O)CC(C)C (centres undefined), Cc1ccc(S(=O)(=O)O)cc1C, CC(=O)c1ccc2c(c1)[C@H](NC(=O)c1ccc(F)cc1)[C@@H](O)C(C)(C)O2, O=C(O)c1cccc(Oc2ccccc2)c1, C1N2CN3CN1CN(C2)C3, O=C(O)CCN(C1(C(=O)NO)CCCC1)S(=O)(=O)c1ccc(Oc2ccc(F)cc2)cc1, On1ccccc1=S, CCn1nc(Cc2ccccc2)cc1C1CCN(C[C@H]2C[C@H](N(C)[C@@H](C(=O)O)C(C)C)C[C@@H]2c2cccc(F)c2)CC1

Source: PubChem BioAssay (EPA / NIEHS)
